“And” between values parts separate entries of the source, which are not always exact repeats. Equal entries are not always repeated. The panel holds about 83,000 compounds, 20% with a hit somewhere; the sample as a whole holds those more often.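 Interpretation: 100, growth as untreated; towards 0, rising growth inhibition; 0, no net growth; 0 to -100, cell death. Compounds scoring below 10 were considered active.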 Values without a mark were called inactive. The source made the active and inactive calls.

Some test systems named below: HCT-15 colon; HT29 colon; SNB-75 CNS; SNB-19 CNS; U251 CNS; PC-3 prostate; SK-MEL-5 melanoma; UACC-62 melanoma; LOX IMVI melanoma; SK-MEL-28 melanoma; SK-MEL-2 melanoma; EKVX NSCLC; SN12C renal; UO-31 renal; TK-10 renal; ACHN renal; CAKI-1 renal; A498 renal; CCRF-CEM leukemia; MOLT-4 leukemia.
Common to all, as to assay: NCI-60 one-dose screen, 48 h (100 = growth as untreated, 0 = no growth, -100 = all killed)
What all share (conditions): 10 µM unless noted

As to `Cc1cccc(Cc2cnc(NC(=O)CCCOc3ccc(Cl)cc3)s2)c1`, the growth with HCT-15 colon was 24.6%; in the assay with HT29 colon it was 11.6%; in the assay with SNB-75 CNS, 21.3%; in the assay with SNB-19 CNS, 27.6%; in the assay on U251 CNS, 14%; with PC-3 prostate, 42.5%. Moreover, the growth is 30.7% with SK-MEL-5 melanoma; 32.4% in the assay on UACC-62 melanoma; 35.6% in the assay with LOX IMVI melanoma; 58.4% with SK-MEL-28 melanoma; 67.2% with SK-MEL-2 melanoma; 41.4% with EKVX NSCLC. Also, the growth is 34.9% in the assay with SN12C renal; 19% in the assay with UO-31 renal; 38.3% in the assay with TK-10 renal; 12.1% in the assay with ACHN renal; 27.1% in the assay with CAKI-1 renal; -2.46% (active) in the assay on A498 renal. In addition, the growth in the assay with CCRF-CEM leukemia is 16.3%; in the assay on MOLT-4 leukemia it was 40.1%.

Turning to `CN(C)C(=O)c1cc2cnc(Nc3ccc(-c4csc5c(=S)cc(N6CCOCC6)oc45)cc3)nc2n1C1CCCC1`, the growth in the assay on HCT-15 colon is 7.32% (active); in the assay on HT29 colon it was 5% (active); with SNB-75 CNS, -37.4% (active); in the assay on SNB-19 CNS, 10.6%; in the assay with U251 CNS, 7.08% (active); in the assay with PC-3 prostate, -4.89% (active). Moreover, the growth with SK-MEL-5 melanoma was -30.4% (active); in the assay on UACC-62 melanoma, -35.8% (active); with LOX IMVI melanoma, -39.8% (active); in the assay on SK-MEL-28 melanoma, 9.77% (active); in the assay on SK-MEL-2 melanoma, -24.6% (active); in the assay on EKVX NSCLC, 12.1%. For the same compound, the growth in the assay on SN12C renal was 7.93% (active); in the assay with UO-31 renal it was -4.43% (active); with TK-10 renal, 4.82% (active); in the assay on ACHN renal, 6.64% (active); in the assay with CAKI-1 renal it was 11.7%; with A498 renal, -38.2% (active). The growth was 1.8% (active) with CCRF-CEM leukemia and 2.85% (active) in the assay on MOLT-4 leukemia.

Regarding `CCN(CC)CCOc1ccccc1C`, the growth with HCT-15 colon is 107%; in the assay on HT29 colon it was 101%; in the assay on SNB-75 CNS, 98.6%; with SNB-19 CNS, 104%; with U251 CNS, 108%; in the assay on PC-3 prostate, 97.3%. For the same compound, the growth with SK-MEL-5 melanoma was 102%; in the assay with UACC-62 melanoma, 101%; in the assay with LOX IMVI melanoma, 104%; with SK-MEL-28 melanoma, 98.3%; with SK-MEL-2 melanoma it was 101%; with EKVX NSCLC, 112%. The growth in the assay on SN12C renal was 98.7%; in the assay with UO-31 renal, 95%; with TK-10 renal it was 107%; with ACHN renal it was 101%; in the assay with CAKI-1 renal, 102%; with A498 renal, 106%. In addition, the values for the growth in the assay with CCRF-CEM leukemia and in the assay on MOLT-4 leukemia were 102% and 103%, respectively.

On to `c1ccc(Cc2cccc[n+]2C(c2ccccc2)c2ccccc2)cc1`, for which the growth with HCT-15 colon was 93.1%; with HT29 colon it was 31.8%; in the assay with SNB-75 CNS, 50.8%; in the assay with SNB-19 CNS it was 58.1%; in the assay with U251 CNS it was 42.5%; in the assay on PC-3 prostate, 35.8%. In addition, the growth in the assay on SK-MEL-5 melanoma is 14.5%; in the assay with UACC-62 melanoma it was 37.7%; with LOX IMVI melanoma, 58.2%; with SK-MEL-28 melanoma, 41.6%; with SK-MEL-2 melanoma it was 11.6%; with EKVX NSCLC it was 30%. Besides, the growth with SN12C renal was 71.5%; in the assay on UO-31 renal, 82.7%; with TK-10 renal, 62.9%; in the assay on ACHN renal, 94.7%; in the assay on CAKI-1 renal, 94.4%; with A498 renal it was 90.1%. Further, the growth in the assay with CCRF-CEM leukemia is 48.6%; in the assay on MOLT-4 leukemia, 59.3%.

`COc1cc(CNC(=O)CCCC/C=C/C(C)C)ccc1O`: the growth is 104% and 96.9% in the assay on HCT-15 colon; 104% with HT29 colon; 93% and 100% in the assay with SNB-75 CNS; 90.9% and 104% in the assay with SNB-19 CNS; 101% and 98% with U251 CNS; 86.6% and 88.1% in the assay with PC-3 prostate. Besides, the growth with SK-MEL-5 melanoma was 97.8% and 97.5%; with UACC-62 melanoma, 96.6% and 104%; with LOX IMVI melanoma, 89% and 86.9%; with SK-MEL-28 melanoma it was 116% and 112%; in the assay on SK-MEL-2 melanoma, 93.3% and 108%; in the assay with EKVX NSCLC, 103% and 97.3%. For the same compound, the growth in the assay with SN12C renal was 92.4% and 91.9%; in the assay with UO-31 renal, 57.7% and 59%; in the assay on TK-10 renal it was 200% and 103%; in the assay with ACHN renal, 99.7%; with CAKI-1 renal, 92.1% and 82.2%; with A498 renal, 112% and 113%. Also, the growth in the assay with CCRF-CEM leukemia is 55.8% and 58.3%; with MOLT-4 leukemia, 84.2% and 73.4%.

`C=C1C(=O)O[C@H]2[C@H]1CC/C(CNS(=O)(=O)c1ccc3ccccc3c1)=C\CC[C@@]1(C)O[C@@H]21`: the growth with HCT-15 colon was -78.5% (active); in the assay on HT29 colon, -78.2% (active); in the assay on SNB-75 CNS it was 38.2%; with SNB-19 CNS, 71.9%; in the assay with U251 CNS it was 48.9%; in the assay on PC-3 prostate, 53.6%. The growth in the assay with SK-MEL-5 melanoma was 31.8%; with UACC-62 melanoma, -12% (active); with LOX IMVI melanoma, -84.8% (active); in the assay on SK-MEL-28 melanoma, -8.36% (active); with SK-MEL-2 melanoma it was 43.7%; in the assay on EKVX NSCLC, 66.6%. For the same compound, the growth in the assay with SN12C renal was 29.1%; with UO-31 renal it was -88% (active); in the assay with TK-10 renal it was -78.5% (active); in the assay with ACHN renal, -39.3% (active); with CAKI-1 renal it was 15.3%; with A498 renal, 58.2%. In addition, the figures for the growth in the assay with CCRF-CEM leukemia and with MOLT-4 leukemia were -18.1% (active) and -27.6% (active), respectively.

On to `COc1c(O)c(O)cc2c3c(oc12)CC(c1ccc2c(c1)OCO2)CC3=O` (stereo not given), for which the growth is 42.1% in the assay with HCT-15 colon; 93.4% with HT29 colon; 84.5% in the assay on SNB-75 CNS; 77.8% in the assay on SNB-19 CNS; 76.2% with U251 CNS; 76.1% with PC-3 prostate. The growth in the assay on SK-MEL-5 melanoma was 31.4%; with UACC-62 melanoma it was 4.1% (active); in the assay with LOX IMVI melanoma it was 25.3%; in the assay on SK-MEL-28 melanoma it was 47%; in the assay with SK-MEL-2 melanoma it was 69.6%; in the assay on EKVX NSCLC it was 65.2%. Moreover, the growth was 82.2% in the assay on SN12C renal; 44.7% in the assay with UO-31 renal; 101% in the assay on TK-10 renal; 29.7% in the assay on ACHN renal; 72% in the assay on CAKI-1 renal; 97.9% in the assay on A498 renal. For the same compound, the growth in the assay on CCRF-CEM leukemia was 56.7%; with MOLT-4 leukemia, 43.5%.

The record behind these values is PubChem BioAssay (NCI).
